Assay results reported in PubChem BioAssay AID488890 (Southern Research Specialized Biocontainment Screening …, 2010).
Hit rate of the full screen: of about 320,000 compounds, about 1,300 (0.41%) were called active. Roughly 3% stayed inconclusive and do not appear here. No rule for the calls is given here. A selection follows. Results with a measured potency or affinity are listed apart.

Assay: growth inhibition of non-replicating M. tuberculosis (AID 488890);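 also: plate controls were DMSO cells for no effect and high antibiotic wells for full effect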
Settings: Mycobacterium tuberculosis non-replicating, at 25 µM, stronger effect = higher value

SMILES | inhibition [%]
COCCn1c(SCC(=O)NC(=O)NC2CCCC2)nc2ccccc2c1=O | -3.24
CN(C)CCCNC(=O)CC1C[C@H](C(=O)N2CCOCC2)[C@@]2(CCC3CCCC3)c3[nH]c4ccccc4c3CCN2C1=O (stereo partly drawn) | 48.7
C=CCOc1ccc(Br)cc1CNC(C)(C)C | 54.2
Cn1nnc(NCc2cc(Br)ccc2OCc2cccs2)n1 | 24.3
CC(C)COc1ccc(Br)cc1CNC(C)(C)C | 72
CC(C)(C)NCc1ccccc1OCc1cccs1 | 6.2
CC1CCCCN1CCn1c(=S)[nH]c2cc3c(cc2c1=O)OCO3 (stereo not drawn) | 9.55
Cc1c(/C=C2\NC(=O)NC2=O)c2ccccc2n1C | 16.4
O=c1cc(O)n(Cc2ccc(F)cc2)c(=O)[nH]1 | -1.55
CCOCCCNC(=O)C1CCC(CNS(=O)(=O)c2cccc3nsnc23)CC1 (stereo not drawn) | -10.5
COc1ccc(C(=O)c2cc3cccc(OC)c3o2)cc1 | 70.7
COc1cccc2cc(C(=O)c3ccccc3)oc12 | 77.7
O=C(COc1ccccc1Cl)N1CCN(C(=O)c2ccco2)CC1 | 6.78
CCOCCOC(=O)c1[nH]c2c(c1C)C(=O)CC(c1cccs1)C2 (stereo not drawn) | 5.49
Cc1[nH]c2ccc(Br)cc2c(=O)c1CN1CCCCC1 | 6.69
O=C(CCNC(=O)c1ccc([N+](=O)[O-])cc1)Nc1ccc(F)cc1F | 69.1
CO/N=C/CC(=O)Nc1ccc(F)cc1F | -1.66
COC(=O)C(/C=N/OCc1ccc([N+](=O)[O-])cc1)NC(=O)c1ccccc1 (stereo not drawn) | 1.7
O=C(Cc1ccc([N+](=O)[O-])cc1)Nc1ccc(Cl)cc1 | 12.6
O=C(C/C=N\OCc1ccc(Cl)cc1Cl)Nc1ccccc1 | 55.5
O=C(O)CC(Cc1ccc(Cl)cc1)C(=O)Nc1ccc([N+](=O)[O-])cc1 (stereo not drawn) | 7.55
O=C(NCCCCc1ccccc1)C1CC(c2cccc(F)c2)=NO1 (stereo not drawn) | 9.38
Nn1c(-c2ccccc2)nc2ccccc2c1=O | -12.5
O=C(O)c1cnc(-c2ccccc2)nc1Sc1cccc(Cl)c1 | 53.3

SMILES | inhibition [%]
CCC(CC)NC(=O)COC(=O)c1cc(SC)ccc1Cl | 28.5
CCOc1ccccc1N1CCN(CC(O)COC2CCCc3ccccc32)CC1 (stereo not drawn) | 59.7
CN(C)C(=O)CSc1nnc([C@H](Cc2c[nH]c3ccccc23)NC(=O)OC(C)(C)C)o1 | -0.86
CC(CCc1ccc(O)cc1)NC1c2ccccc2-c2ccccc21 (stereo not drawn) | 43.3
CC(C)=N/N=C1\NC(=O)C(C)S1 (stereo not drawn) | 54
O=C(CNC(=O)N1CC(=O)Nc2ccccc21)Nc1ccccc1F | -10.2
N=C1S/C(=C\c2ccco2)C(=O)N1c1ccc2c(c1)OCO2 | 0.43
COc1ccc(/C=C2\SC(=N)N(c3nccs3)C2=O)cc1OC | -5.11
CN(C1CCCCC1)S(=O)(=O)c1cccc(C(=O)Nc2ccccn2)c1 | 25.5
CCOP(=O)(Cc1cc(C(=O)CC)c(C)o1)OCC | -21.9
O=[N+]([O-])c1cccnc1Sc1ccc(F)cc1 | 18.3
Cc1ccc(Sc2ncccc2[N+](=O)[O-])cc1 | 23.3
O=c1ccnc(Sc2ncccc2[N+](=O)[O-])[nH]1 | 37.6
CC(C)(C)c1csc(Sc2ncccc2[N+](=O)[O-])n1 | 19.4
CCn1c(=O)n(-c2ccc(Cl)cc2)c(=O)c2c3c(sc21)COC(C)(C)C3 | 5.56
O=C(COC(=O)Cc1ccsc1)Nc1ccc(Cl)cc1F | 70.1
CC(C)(C)OC(=O)CNC(=O)c1[nH]cnc1C(=O)NC1CCNCC1 | -8.53
COc1ccc(OCCCC(=O)NCc2ccco2)cc1 | 56.7
Cc1ccc(OCCCC(=O)NCc2ccco2)cc1 | 53.7
CC1CCN(C(=O)c2cc3c(=O)n4ccccc4nc3s2)CC1 | -10.7
CCCCN(C)Cc1c(C)[nH]c2ccc(C)cc2c1=O | 3.45
CC(CCc1ccccc1)NC(=O)c1ccc(F)cc1 (stereo not drawn) | 65.9
CN(C)CCCN(C(=O)c1ccc(S(=O)(=O)N2CCCCC2)cc1)c1nc2cc3c(cc2s1)OCO3 | 20.6
CC(C)c1ccc(/C=N/NC(=O)c2c(Cl)cnn2C)cc1 | -10.4

SMILES | inhibition [%]
CSCCOC(=O)COc1ccc(/C=N/NC(=O)c2nn(C)cc2Cl)cc1 | 75.7
COc1cc(CN2CCN(Cc3ccc(SC)cc3)CC2)cc(OC)c1O | -26.9
N/C(=N\N=C\c1cccs1)SC1CC(=O)N(c2cccc([N+](=O)[O-])c2)C1=O (stereo not drawn) | -1.1
COc1ccc(N(CN2C(=O)c3ccccc3C2=O)C(=O)C(C)C)cc1 | 2.08
Cc1ccc(C(=O)Nc2ncc(Cc3ccccc3)s2)o1 | 32.2
Cc1ccc(C(=O)Nc2ncc(Cc3ccc(F)cc3)s2)o1 | 13.4
CC(C)C(=O)Nc1ncc(Cc2ccccc2Cl)s1 | 4.24
O=C(Nc1ncc(Cc2ccccc2)s1)C1COc2ccccc2O1 (stereo not drawn) | 64
CC(C)C(=O)Nc1ncc(Cc2ccc(Cl)cc2)s1 | 32.4
O=C(Nc1ncc(Cc2ccccc2Cl)s1)c1ccc([N+](=O)[O-])cc1 | -27.1
Cc1ccc(Cc2cnc(NC(=O)c3ccco3)s2)cc1 | 79
CC(=O)Nc1ncc(Cc2cccc(Cl)c2)s1 | 36.5
O=C(CSc1oc(-c2ccc(F)cc2)nc1S(=O)(=O)c1ccccc1)NCC1CCCO1 (stereo not drawn) | -4.84
CCc1cc(CNC(=O)c2ccc(OC3CCN(CCc4ccccc4)CC3)cc2)on1 | 4.71
CN(CC(=O)Nc1cccc(F)c1)C(=O)c1ccccc1Cc1ccccc1 | -4.13
O=C(NCc1ccco1)c1cccc(S(=O)(=O)N2CCCCC2)c1 | 16.4
CCN1CCN(C(=O)/C(=C/c2ccco2)NC(=O)c2ccccc2)CC1 | -2.48
O=C(CCC(=O)N1CCOc2ccccc21)N1CCCCC1 | -34.4
CN(C)CCCN(C(=O)c1ccc(N2C(=O)CCC2=O)cc1)c1nc2c(F)cccc2s1 | -7.06
CCN1CCCC1CNC(=O)C(=O)NC(C)c1ccccc1 (stereo not drawn) | 5.13
COCc1cc(=O)[nH]c(SCC(=O)c2ccccc2)n1 | -7.52
O=C(O)c1cccc(-n2sc3ccccc3c2=O)c1 | -0.63
O=c1c2ccccc2sn1-c1ccc(F)cc1 | -1.44
CC1(C)CC(=O)C2=C(C1)OC1=C(C(=O)CC(C)(C)C1)C2c1ccccc1 | -3.44

SMILES | inhibition [%]
COc1ccc(NC(=O)CN(C)C2CCCCC2)cc1Cl | 33.9
CN(CC(=O)Nc1ccc(S(N)(=O)=O)cc1)C1CCCCC1 | -0.54
Cc1ccc(NC(=O)CN2CCCCCC2)cc1Br | 5.31
Cc1ccc(NC(=O)CN(C)C2CCCCC2)cc1Cl | 72.6
CCC(=O)Nc1ccc2oc(-c3cccc(C)c3)nc2c1 | -26.3
COCC(=O)Nc1ccccc1C(=O)Nc1ccc(OC)cc1 | -1.58
COc1ccc(CCN(C)C2CCCN(S(C)(=O)=O)C2)cc1OC (stereo not drawn) | -23.7
O=C(CN1CCN(c2ccccc2F)CC1)c1c[nH]c2ccccc12 | 4
COc1ccc(-n2nc(C(=O)NCC(=O)N3CCN(c4ccc(F)cc4)CC3)c3ccccc3c2=O)c(OC)c1 | 3.71
N#Cc1ccc(C(=O)CN2CCN(c3ccccc3)CC2)cc1 | 3.58
COc1ccc(N2CCN(C(=O)C3CCN(C(=O)c4ccc([N+](=O)[O-])cc4)CC3)CC2)cc1 | 21.3
CS(=O)(=O)N(CC(=O)N1CCN(c2ccc(F)cc2)CC1)c1cccc(Cl)c1 | -4.05
O=C(NCc1cccnc1)c1ccc(S(=O)(=O)N2CCCCCC2)cc1 | 5.4
CC(C)c1ccc(NC(=O)COc2ccccc2)cc1 | 75.1
Cc1ccc(NC(=O)COc2ccccc2C=O)cc1Cl | 11.5
O=C(COc1ccc(-n2ccnc2)cc1)Nc1cccc(F)c1 | 62.5
CCOCC(=O)Nc1ccc(Br)c(C)c1 | 78.4
COCC(=O)Nc1ccc(C)c(Cl)c1 | 57.3
Cc1ccc(NC(=O)COc2ccccc2C(=O)Nc2ccccc2)cc1Cl | -4.97
COc1cc(NC(=O)COc2ccc(-n3ccnc3)cc2)cc(OC)c1 | 57.6
Cc1ccc(NC(=O)CCC(=O)NNC(=O)COc2ccccc2)cc1C | -33.1
CC(C)n1ncc(C(N)=O)c1N | -11
O=C(CO/N=C/c1c(Cl)cccc1Cl)NNC(=O)c1ccc(Cl)cc1 | -1.83
CCn1ccnc1CN(C)C(=O)CCc1nnc(CCC2CCCCC2)o1 | 6.59

SMILES | inhibition [%]
Cc1cccc(-n2c(-c3ccncc3)n[nH]c2=S)c1C | 13.2
Nc1nc(SCCC(F)=C(F)F)n[nH]1 | 2.3
O=C(CC(Nc1ccc(Cl)cc1)C(=O)O)c1ccccc1 (stereo not drawn) | 58.9
Cc1nc2ccc(NC(=O)Cc3cccc(F)c3)cc2s1 | 3.01
Cc1cccc(OCC(=O)Nc2ccc3nc(C)sc3c2)c1 | 75.1
O=C(CC(Nc1ccccc1)C(=O)O)c1ccccc1 (stereo not drawn) | 28.9
CC(=O)c1ccccc1OCc1ccc(S(=O)(=O)Cc2ccccc2)cc1 | 46
O=C(NCc1ccccc1F)C1CCCN1C(=O)Nc1ccc(F)cc1 (stereo not drawn) | 5.39
CC1CN(C(=O)COc2ccc3ccccc3c2Br)CC(C)O1 (stereo not drawn) | 3.67
O=C(NCc1cccnc1)C(=O)N/N=C/c1ccccc1[N+](=O)[O-] | 0.97
CC(=O)[C@@]1(O)CCC2C3CC=C4C[C@@H](O)CC[C@]4(C)C3CC[C@@]21C (stereo partly drawn) | -5.65
Cc1nnc(SCc2nnc(-c3cccs3)o2)s1 | 72.4
c1csc(-c2nnc(COc3ncnc4sccc34)o2)c1 | 10.4
Cc1nnc(SCc2nnc(-c3cccs3)o2)n1C | -12.8
Fc1ccc(CSc2nnc(-c3ccncc3)o2)cc1 | 73.6
COc1cccc(C(=O)CSc2nnc(-c3cccs3)o2)c1 | 65
CCSc1nnc(-c2cccs2)o1 | 58.5
Clc1ccc(Cc2noc(-c3cccs3)n2)cc1 | 78.5
Clc1ccc(Cc2nnc(-c3ccccc3Br)o2)cc1 | 69.1
CCOC(=O)c1cnc(SCc2ccc(C(C)(C)C)cc2)nc1N | 14.9
CCOC(=O)C(NC(=O)Nc1ncccn1)(Oc1ccccc1)C(F)(F)F (stereo not drawn) | -3.5
COc1ccc(N2CCOCC2)c(NC(=O)c2ccc(Br)o2)c1 | 10
